Data reported in PubChem BioAssay AID1159580 (chemical genetic matrix, 2015).
The whole screen tested about 5,500 compounds, of which about 2,000 (36%) were called active. Not shown: some 18% with an inconclusive outcome. Cut-off read from the data, not from the text of the source: active = normalized growth mostly below about 0.91 (no sharp cut-off); inconclusive = no clear call, values can overlap the other calls; inactive = mostly above about 0.92. This is one part of the list.

Assay: chemical genetic growth profiling, strain panel (AID 1159580);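 note: tested at 20 µM; growth read once vehicle control cultures reached saturation at 30 °C; 1 = growth at the plate median or of vehicle wells; lower values mean less growth of the strain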
Conditions: S. cerevisiae deletion strains, growth OD

Measured: normalized growth

O=c1ccc2c(O)c3ccoc3cc2o1
inactive: locus YAL021C, strain ccr4, stronger effect = lower value 0.992 | locus YAL026C, strain drs2, stronger effect = lower value 0.974 | locus YAL030W, strain snc1, stronger effect = lower value 0.989 | locus YBL061C, strain skt5, stronger effect = lower value 0.982 | locus YBR009C, strain hhf1, stronger effect = lower value 0.977 | locus YBR023C, strain chs3, stronger effect = lower value 0.987 | locus YBR171W, strain sec66, stronger effect = lower value 0.983 | locus YBR231C, strain swc5, stronger effect = lower value 0.989 | locus YBR279W, strain paf1, stronger effect = lower value 0.984 | locus YCL011C, strain gbp2, stronger effect = lower value 0.989 | locus YCL016C, strain dcc1, stronger effect = lower value 0.986 | locus YCL069W, strain vba3, stronger effect = lower value 0.98 | locus YCR088W, strain abp1, stronger effect = lower value 0.967 | locus YDL005C, strain med2, stronger effect = lower value 0.986 | locus YDL040C, strain nat1, stronger effect = lower value 0.99 | locus YDR001C, strain nth1, stronger effect = lower value 0.977 | locus YDR069C, strain doa4, stronger effect = lower value 0.986 | locus YDR137W, strain rgp1, stronger effect = lower value 1.01 | locus YDR159W, strain sac3, stronger effect = lower value 0.997 | locus YDR195W, strain ref2 0.957 | locus YDR297W, strain sur2, stronger effect = lower value 0.987 | locus YDR334W, strain swr1, stronger effect = lower value 0.947 | locus YDR335W, strain msn5, stronger effect = lower value 0.994 | locus YDR392W, strain spt3, stronger effect = lower value 0.98 | locus YEL003W, strain gim4, stronger effect = lower value 0.984 | locus YEL037C, strain rad23, stronger effect = lower value 0.984 | locus YEL061C, strain CIN8 (second series), stronger effect = lower value 0.965 | locus YER015W, strain faa2, stronger effect = lower value 0.993 | locus YER016W, strain bim1, stronger effect = lower value 0.994 | locus YER111C, strain swi4, stronger effect = lower value 0.995 | locus YER155C, strain BEM2 (second series), stronger effect = lower value 0.997 | locus YFR010W, strain ubp6, stronger effect = lower value 0.968 | locus YGL167C, strain pmr1, stronger effect = lower value 0.986 | locus YGL173C, strain kem1, stronger effect = lower value 0.992 | locus YGL227W, strain vid30, stronger effect = lower value 0.981 | locus YGL240W, strain doc1, stronger effect = lower value 0.99 | locus YGL253W, strain hxk2, stronger effect = lower value 0.997 | locus YHR013C, strain ard1, stronger effect = lower value 0.956 | locus YHR027C, strain rpn1, stronger effect = lower value 0.998 | locus YHR030C, strain SLT2, stronger effect = lower value 0.997 | locus YHR079C, strain IRE1, stronger effect = lower value 0.985 | locus YHR142W, strain chs7, stronger effect = lower value 0.975 | locus YJL092W, strain hpr5, stronger effect = lower value 0.983 | locus YJL095W, strain BCK1 (second series), stronger effect = lower value 0.972 | locus YJL095W, strain BCK1, stronger effect = lower value 0.991 | locus YJL115W, strain asf1, stronger effect = lower value 0.965 | locus YJL129C, strain trk1, stronger effect = lower value 0.978 | locus YJL154C, strain vps35, stronger effect = lower value 0.966 | locus YJL164C, strain tpk1, stronger effect = lower value 0.992 | locus YJL166W, strain qcr8, stronger effect = lower value 0.963 | locus YJL187C, strain SWE1, stronger effect = lower value 0.988 | locus YJR066W, strain TOR1, stronger effect = lower value 0.935 | locus YKL160W, strain elf1, stronger effect = lower value 0.993 | locus YKR026C, strain gcn3, stronger effect = lower value 0.986 | locus YKR091W, strain srl3, stronger effect = lower value 0.984 | locus YLL001W, strain dnm1, stronger effect = lower value 0.982 | locus YLL026W, stronger effect = lower value 0.993 | locus YLL041C, strain sdh2, stronger effect = lower value 0.981 | locus YLR027C, strain aat2, stronger effect = lower value 0.976 | locus YLR113W, strain HOG1, stronger effect = lower value 1 | locus YLR221C, strain rsa3, stronger effect = lower value 0.984 | locus YLR258W, strain gsy2, stronger effect = lower value 0.987 | locus YLR262C, strain YPT6 (second series), stronger effect = lower value 1.01 | locus YLR320W, strain mms22, stronger effect = lower value 1.01 | locus YLR342W, strain FKS1, stronger effect = lower value 0.984 | locus YLR357W, strain rsc2, stronger effect = lower value 0.975 | locus YLR370C, strain arc18, stronger effect = lower value 0.984 | locus YLR384C, strain iki3, stronger effect = lower value 0.992 | locus YML120C, strain ndi1, stronger effect = lower value 0.97 | locus YMR058W, strain fet3, stronger effect = lower value 0.98 | locus YMR125W, strain sto1, stronger effect = lower value 0.983 | locus YMR129W, stronger effect = lower value 0.976 | locus YMR205C, strain PFK2, stronger effect = lower value 0.975 | locus YMR231W, strain pep5, stronger effect = lower value 0.981 | locus YNL071W, strain lat1, stronger effect = lower value 0.979 | locus YNL183C, strain NPR1, stronger effect = lower value 0.944 | locus YNL209W, strain ssb2, stronger effect = lower value 0.975 | locus YNL248C, strain rpa49, stronger effect = lower value 0.941 | locus YNL322C, strain KRE1 (second series), stronger effect = lower value 0.984 | locus YNR049C, strain mso1, stronger effect = lower value 0.996 | locus YOR001W, strain rrp6, stronger effect = lower value 0.975 | locus YOR070C, strain gyp1, stronger effect = lower value 0.992 | locus YOR080W, strain dia2, stronger effect = lower value 0.987 | locus YOR083W, strain WHI5, stronger effect = lower value 0.989 | locus YOR106W, strain vam3, stronger effect = lower value 0.977 | locus YOR231W, strain MKK1, stronger effect = lower value 0.996 | locus YOR265W, strain rbl2, stronger effect = lower value 0.973 | locus YOR270C, strain vph1, stronger effect = lower value 0.904 | locus YOR290C, strain snf2, stronger effect = lower value 0.991 | locus YPL051W, strain arl3, stronger effect = lower value 1.01 | locus YPL078C, strain atp4, stronger effect = lower value 0.974 | locus YPL106C, strain sse1, stronger effect = lower value 0.978 | locus YPL240C, strain hsp82, stronger effect = lower value 0.983 | locus YPL256C, strain CLN2, stronger effect = lower value 0.978
